The whole screen tested about 16,000 compounds, of which about 5,700 (36%) were called active. About 24% were inconclusive and are not listed. The call rests on the fitted dose curve; in most records, active means well fitted curve in the direction sought with a large enough effect; inconclusive means small, poorly fitted or top-dose-only effect, or effect the other way; inactive means no such curve, though single readings can be large or run the other way. The list shows a part of the results.
The molecules below were run against Cytochrome P450 1A2 (Homo sapiens) (UniProt P05177) (assay: Cytochrome panel assay with activity outcomes). Details: recombinant CYP, pro-luciferin dealkylation, luminescence, p450-cyp1a2; series mostly up to 57.1 µM.
Cytochrome P450 1A2 (Homo sapiens), sequence (P05177 whole entry, looked up): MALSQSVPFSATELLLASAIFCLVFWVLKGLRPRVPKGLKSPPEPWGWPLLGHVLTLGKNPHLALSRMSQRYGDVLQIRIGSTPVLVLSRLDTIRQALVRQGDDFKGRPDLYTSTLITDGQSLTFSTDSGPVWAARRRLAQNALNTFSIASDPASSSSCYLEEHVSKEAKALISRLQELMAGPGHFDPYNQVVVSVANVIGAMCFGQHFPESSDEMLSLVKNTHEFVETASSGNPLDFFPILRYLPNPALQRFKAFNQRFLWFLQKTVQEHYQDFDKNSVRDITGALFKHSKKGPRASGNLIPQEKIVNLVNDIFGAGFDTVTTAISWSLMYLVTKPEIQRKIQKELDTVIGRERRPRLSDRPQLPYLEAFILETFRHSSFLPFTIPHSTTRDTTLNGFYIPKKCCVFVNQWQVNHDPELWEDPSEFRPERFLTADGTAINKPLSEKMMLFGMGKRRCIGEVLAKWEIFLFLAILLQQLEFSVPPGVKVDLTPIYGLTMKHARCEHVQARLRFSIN
On the % scale 0 is the no-effect control and ±100 the full control effect.

SMILES | AC50 | activity, negative = inhibition
NC(=O)/C(=N\OC(=O)c1ccco1)c1nc(-c2ccc(Br)cc2)cs1 | 0.447 µM (active) | –
Cc1sc2ccccc2[n+]1CCC(=O)O | – | -3.71% [at 11.4 µM] (inactive)
Cc1c(C)n(C)c2ccc(C(=O)Nc3cccc4ccccc34)cc12 | 2 µM (active) | –
Cc1noc(C)c1-c1nc(N2CCN(C)CC2)c2ccccc2n1 | 0.316 µM (active) | –
N/N=C1/c2ccccc2N[C@H]1OC(=O)Nc1ccccc1 | 0.501 µM (active) | –
CO[C@@H]1COC(=O)C/C=C\[C@H](C)[C@H](OC)COC(=O)[C@H]2CCCN2C(=O)C/C=C\[C@H]1C | – | 1.02% [at 11.4 µM] (inactive)
O=C(c1cc(C(F)(F)F)cc(C(F)(F)F)c1)N1CCC2(CCCN(Cc3ccncc3)C2)CC1 | inactive | –
CC(C)(CS)C(=O)N1CCC[C@H]1C(=O)O | – | 10.1% [at 25.6 µM] (inactive)
O=C(c1ccncc1)N1CCC2(CCCN(C(c3ccccc3)c3ccccc3)C2)CC1 | 0.2 µM (active) | –
O=C1c2ccc3c4c(ccc(c24)C(=O)N1c1ccc2ccccc2c1)CC3 | 0.794 µM (active) | –
COc1ccc(-n2c(N)c(C(=O)NCc3ccco3)sc2=S)cc1 | 11.2 µM (active) | –
CS(=O)(=O)N1CCN(c2ccccc2NC(=O)c2ccc(Br)o2)CC1 | 14.1 µM (active) | –
Nc1ncnc2c1ncn2[C@H]1O[C@@H](CO)[C@@H](O)[C@H]1N | – | -8.67% [at 11.4 µM] (inactive)
CCOC(=O)c1c(NC(=S)Nc2ccccc2)sc2c1CCN(CCc1ccccc1)C2 | 15.8 µM (active) | –
O=C(c1ccccc1)c1ccc2nc(-c3ccc(NC(=O)c4ccccc4F)cc3)[nH]c2c1 | inactive | –
CCOC(=O)C1=C(C)N=C2c3ccccc3C(=O)C2C1c1ccc(C)cc1 (stereo not drawn) | 3.16 µM (active) | –
FC(F)(F)c1ccc(N2CCOCC2)c(Nc2nc3ccccc3n3cnnc23)c1 | 6.31 µM (active) | –
O=C(c1cc(C(F)(F)F)cc(C(F)(F)F)c1)N1CCC2(CC1)CN(Cc1ccccc1)C2 | inactive | –
O=C(c1cccc(F)c1)N1CCC2(CCCN(Cc3cc(C(F)(F)F)cc(C(F)(F)F)c3)C2)CC1 | inactive | –
COc1ccc(-n2nnnc2SCC(=O)Nc2ccccc2)cc1 | 6.31 µM (active) | –
Cc1ccc(-c2csc(C(C#N)=C3CCCC3)n2)cc1 | 3.55 µM (active) | –
CC(C)NC(=O)N1CCC2(CC1)CCN(C(=O)c1cccc(F)c1)CC2 | inactive | –
CC(C)OP(=O)(OC(C)C)C(NC(=O)c1ccc(Br)cc1)c1ccccc1 (stereo not drawn) | inactive | –
O=C(c1cnccn1)N1CCC2(CC1)CCN(c1ccccc1)CC2 | inactive | –

SMILES | AC50 | activity, negative = inhibition
COc1ccc2oc(=O)c(NC(=O)C3CCCCC3)cc2c1 | 2.51 µM (active) | –
CC(C)NCCOCCSc1ccc(Cl)cc1 | 5.01 µM (active) | –
NC(=O)[C@H]1CC2(CC(c3cccc(NC(=O)c4ccccc4)c3)=NO2)CN1C(=O)[C@H]1CCC(=O)N1 (stereo partly drawn) | inactive | –
Nc1nc(N)[n+]([O-])c(N)c1NCO | – | -6.17% [at 11.4 µM] (inactive)
CCN1C(=O)[C@H]2[C@H]3[C@H](O)[C@H](O)C/C(=N/O[C@@H]4O[C@@H](COC(C)=O)[C@@H](OC(C)=O)[C@@H](OC(C)=O)[C@H]4OC(C)=O)[C@@H]3CC[C@@H]2C1=O | – | -12.6% [at 11.4 µM] (inactive)
CC(C)(C)C1CCc2c(C(=O)N/N=C/c3cccs3)csc2C1 (stereo not drawn) | inactive | –
CN[C@@H]1[C@H](O[C@@H]2O[C@H](CO)[C@@H](N)[C@H](O)[C@@H]2O)O[C@H]2C[C@@H](N)[C@@H](O[C@H]3[C@@H](O)[C@H](O)[C@H](N)C[C@@H]3N)O[C@H]2[C@H]1O | – | -8.22% [at 25.6 µM] (inactive)
N[C@@H](CO)C(=O)NNCc1ccc(O)c(O)c1O | inactive | –
COc1ccc(OCc2nnc(SCC(=O)O)n2N)cc1 | inactive | –
COc1ccc(-n2c(=O)c(C)nc3cnc(N4CCNCC4)nc32)cc1 | 15.8 µM (active) | –
C/C(=N/NC(=O)Cc1cccn1C)c1ccccc1 | 20 µM (active) | –
Cc1cccc(C(=O)NCN2CCN(c3ccccc3C#N)CC2)c1 | 20 µM (active) | –
O=S(=O)(NCCNC/C=C\c1ccc(Br)cc1)c1cccc2cnccc12 | 2 µM (active) | –
CCn1c(O)c(/C=N/N=C2CCCC2)c2ccc(C3=NNC(=O)CC3)cc21 | inactive | –
Cc1nc2cnc(N3CCN(C)CC3)nc2n(Cc2cccs2)c1=O | 12.6 µM (active) | –
COc1ccc(C(Cl)=C(c2ccc(OC)cc2)c2ccc(OC)cc2)cc1 | inactive | –
Cc1c(/C=N/NC(=O)c2ccc3c(c2)OCO3)cnn1C | 14.1 µM (active) | –
O=C(O)[C@@H]1[C@@H](C(=O)NCc2ccncc2)[C@@H]2C=C[C@@H]1O2 | 5.01 µM (active) | –
c1ccc([C@H](c2cccc3c2ccc2ccccc23)[C@H](c2ccccc2)c2cccc3c2ccc2ccccc23)cc1 | – | -9.37% [at 11.4 µM] (inactive)
Fc1ccc(-c2[nH]ncc2-c2nnnn2-c2ccccc2)c(F)c1 | inactive | –
COC(=O)c1ccccc1NC(=O)c1c(Br)cnn1C | 0.891 µM (active) | –
Nc1ccc(S(=O)(=O)NCCS(=O)(=O)O)cc1 | – | -3.14% [at 2.29 µM] (inactive)
CN1CCN(c2ncc3nc(CCc4ccccc4)c(=O)n(Cc4ccc(F)cc4)c3n2)CC1 | inactive | –
CCc1ccc(-c2csc(NC(=O)C3CCCO3)c2C(=O)OC(C)C)cc1 (stereo not drawn) | 7.08 µM (active) | –

SMILES | AC50 | activity, negative = inhibition
Cc1ccccc1OCC(=O)N/N=C1\CCOc2c(C)cccc21 | inactive | –
CC1(C)OC(=O)C(=CNc2cccc(O)c2)C(=O)O1 | 12.6 µM (active) | –
CCc1ccc(N(C(=O)c2csnn2)C(C(=O)NC(C)(C)C)c2ccncc2)cc1 (stereo not drawn) | 22.4 µM (active) | –
CN(C)c1ccc(-c2nc(NCCc3cnc[nH]3)c3ccccc3n2)cc1 | 0.631 µM (active) | –
O=C(Nc1ccc2nc(SCc3ccc(Cl)cc3)sc2c1)c1ccccc1C(=O)N1CCOCC1 | inactive | –
COc1ccccc1-c1nc(N2CCOCC2)c2ccccc2n1 | 0.501 µM (active) | –
Cc1ccc(SCCNC(=O)c2ccccc2)cc1 | 10 µM (active) | –
CC(=O)Nc1nnc(S(N)(=O)=O)s1 | inactive | –
CSc1nsc(SC)c1NC(=O)OCC1CCCO1 (stereo not drawn) | 20 µM (active) | –
CCOc1cc(CNc2ccc(OC)cc2)cc(Br)c1OCC(=O)NC(C)(C)C | 11.2 µM (active) | –
CCOC(=O)C(C)n1cnc2c(oc3ccccc32)c1=O (stereo not drawn) | 5.62 µM (active) | –
O=C(CCc1ccc(S(=O)(=O)NC2CCCCC2)cc1)N(Cc1ccccc1)Cc1ccccc1 | 1.58 µM (active) | –
O=C(c1ccccc1)c1nc2ccccc2n(CCCn2c(=O)c(C(=O)c3ccccc3)nc3ccccc32)c1=O | inactive | –
Cc1cccc(C(=O)N2CCC(c3nc(-c4ccc(S(=O)(=O)N5CCOCC5)cc4)no3)CC2)c1 | inactive | –
CCc1cccc(C)c1NC(=O)CSc1nc2ccc(N3C(=O)c4ccccc4C3=O)cc2s1 | inactive | –
O=C1CCCC2=C1C(c1ccc(OS(=O)(=O)c3ccc(Cl)cc3)cc1)C1=C(CCCC1=O)O2 | inactive | –
O=C(c1ccncc1)N1CCC2(CC1)CCN(c1ccccc1)CC2 | inactive | –
CCCc1cc(=O)oc2cc(OCC(=O)N3CCc4ccccc43)ccc12 | inactive | –
O=C(CCCCn1c(=S)[nH]c2ccsc2c1=O)NCc1ccco1 | 1.26 µM (active) | –
CN(C)Cc1ccccc1-c1ccc2ncnc(N3CCOCC3)c2c1 | 15.8 µM (active) | –
CC(Sc1nnc(Cc2cccs2)n1C1CCCCC1)C(N)=O (stereo not drawn) | inactive | –
CCOc1ccc(-n2c(N)c(C(=O)NCc3cccnc3)sc2=S)cc1 | inactive | –
O=C(O)/C(=C\c1ccccc1)Cc1ccccc1 | – | -18.4% [at 11.4 µM] (inactive)
Cc1ccc(CS(=O)(=O)CCC(=O)NCCCN2CCCC2)cc1 | inactive | –

SMILES | AC50 | activity, negative = inhibition
CN(Cc1ccco1)c1ccnc(-c2cccc(C#N)c2)n1 | 0.398 µM (active) | –
C=CC(=O)NC(C)(C)Cc1ccccc1 | inactive | –
Cc1cc(C)c(-c2cc([C@H](C)O/N=C\[C@@H](C)[C@H](OCc3ccccc3)C(C)C)on2)c(C)c1 | – | 5.92% [at 11.4 µM] (inactive)
COc1cc(/C=C2/C(=N)N3OC(C)=CC3=NC2=O)ccc1OCCOc1ccc(C)cc1 | inactive | –
Cc1nc(N=Nc2ccc(S(=O)(=O)O)cc2S(=O)(=O)O)c(COP(=O)(O)O)c(C=O)c1O | inactive | –
Fc1ccc(Nc2ccnc(-c3ccccc3C(F)(F)F)n2)cc1 | 2 µM (active) | –
COc1ccc(C[C@@](C)(N)C(=O)O)cc1OC | inactive | –
Nc1nc(Cl)nc2c1ncn2[C@@H]1O[C@@H](COP(=O)(O)OP(=O)(O)OP(=O)(O)O)[C@@H](O)[C@H]1O | inactive | –
Cc1ccc(NC(=O)C2(NC(=O)c3cccc(N4C(=O)CSC4c4ccccc4)c3)CCCCC2)cc1 (stereo not drawn) | inactive | –
COc1cccc(/C(O)=C2/C(=O)C(=O)N(Cc3cccnc3)C2c2ccco2)c1 (stereo not drawn) | inactive | –
O=C(CNS(=O)(=O)c1ccc(Br)s1)N1CCC(N2CCCCC2)CC1 | inactive | –
CO[C@]1(NC(=O)Cc2cccs2)C(=O)N2C(C(=O)O)=C(COC(N)=O)CS[C@H]21 | – | 1.9% [at 25.6 µM] (inactive)
Cc1cccc(N(CC(=O)N2CCOCC2)S(C)(=O)=O)c1 | inactive | –
O=C(Nc1cccnc1)C1COc2ccccc2O1 (stereo not drawn) | 11.2 µM (active) | –
O=C(CSc1nnc2c(n1)[nH]c1ccc(F)cc12)OCc1ccccc1 | 0.501 µM (active) | –
CSc1nc(N)c2ncn([C@@H]3O[C@@H](COP(=O)(O)OP(=O)(O)O)[C@@H](O)[C@H]3O)c2n1 | inactive | –
C[C@H](Oc1ccccc1)C(=O)N[C@@H]1C(=O)N2[C@@H]1SC(C)(C)[C@@H]2C(=O)O | – | -7.23% [at 25.6 µM] (inactive)
O=C(c1cc(C(F)(F)F)cc(C(F)(F)F)c1)N1CCC2(CCN(Cc3ccccc3)CC2)CC1 | inactive | –
CCC(=O)Nc1ccc(C(=O)OCC(=O)c2ccc(C)c([N+](=O)[O-])c2)cc1 | inactive | –
Cc1ccc(N=C/C(C(=O)C(F)(F)F)=C(\O)c2cccs2)cc1 | 12.6 µM (active) | –
CCN1CCCC1CNC(=O)CCNC(=O)c1cc(OC)c(OC)c(OC)c1 (stereo not drawn) | inactive | –
